# Rows were chosen to be rich in hits. Some 7.9% of all compounds tested hit in one or more screens of this group.
# NOMO-1 viab: STK33 inhibitor candidate reducing NOMO-1 cell viability | NOMO-1 AML viability, CellTiter-Glo luminescence, 72 h | inhibition, % (no concentration beside the values) | 37,000 compounds, 7.5% hits | AID 2330; in the data active means inhibition above about 80%; inconclusive means no clear call, values can overlap the other calls
# PD-1 reverse act: activators reversing PD-1 mediated T-cell inhibition; primary human CD4 T cells, PD-L1 beads, CellTiter-Glo 96 h; activation, % (concentration not given with the values); 29,000 tested, under 10 active; AID 2316; call rule not given here;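 further: 0% = median vehicle wells and 100% = positive control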
# Hedgehog inh: blocks Sonic Hedgehog signaling; AID 2313; 22,000 compounds, 2.1% hits; inhibition, % (test concentration not listed); Shh-LIGHT2 Gli-luciferase reporter, 30 h;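 active means mean inhibition across valid replicates above about 65%, limit read from the data; inconclusive means mean under the limit, yet half or more replicates past it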;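 further: pathway switched on by Shh-conditioned medium diluted 1 in 25 in low serum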
# MITF inhib: blocks MITF activity; TRPM1 promoter luciferase, luminescence, 24 h; 37,000 compounds, 0.28% hits; AID 2240; inhibition, % (no concentration beside the values); in the data active means inhibition above about 85%; inconclusive means no clear call, values can overlap the other calls; inactive means below about 68%;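 further: human melanocyte line stably carrying TRPM1 promoter luciferase reporter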
# * marks the source's active call; other numbers are inactive results; ? = inconclusive; / = no result shown.
SMILES,NOMO-1 viab,PD-1 reverse act,Hedgehog inh,MITF inhib
C[C@H]1CN([C@@H](C)CO)C(=O)Cc2cc(NS(=O)(=O)c3ccccc3)ccc2O[C@H]1CN(C)Cc1ccc(Cl)c(Cl)c1,100.2*,0.2,47.6,23.4
C[C@@H]1CC(=O)C2=C(C1)C[C@@H](O)[C@@]1(O)C2C(=O)c2cccc(O)c2[C@@H]1O (stereo partly specified),3.9,1.2,-12.1,9.2
COc1ccc(NC(=O)CNC(=O)c2ccccc2F)cc1Cl,17.7,/,/,-13.8
COc1ccc(S(=O)(=O)Nc2ccc3c(c2)CC(=O)N([C@H](C)CO)C[C@H](C)[C@H](CN(C)Cc2ccc(Oc4ccccc4)cc2)O3)cc1,105.6*,/,-33.6,0.2
C[C@@H]1CN([C@@H](C)CO)C(=O)c2cccc(NC(=O)CCCCCC(=O)Nc3ccccc3N)c2O[C@H]1CN(C)CC1CC1,127.9*,0.4,/,13.4
O=C(Cn1c2ccccc2n2nc(-c3cccs3)nc12)c1ccc(Cl)cc1,114.7*,-14.1,/,6.7
COc1ccc(NC(=O)Nc2ccc3c(c2)CC(=O)N([C@H](C)CO)C[C@H](C)[C@H](CN(C)Cc2ccc(-c4ccccc4)cc2)O3)cc1,59.5,-0.4,-21.7,-1.5
CCn1c(SCC(=O)Nc2cccc(Cl)c2Cl)nc2ccccc2c1=O,52.1,-0.8,23.9,5.7
Cc1noc(C)c1S(=O)(=O)Nc1ccc2c(c1)C(=O)N([C@H](C)CO)C[C@H](C)[C@H](CN(C)Cc1ccc(C(=O)Nc3ccccc3N)cc1)OCCCC[C@@H](C)O2,139.1*,-0.4,/,-4.3
COc1c(CC=C(C)C)c2c(c3oc(=O)c(-c4ccc(OC(C)=O)cc4)c(OC(C)=O)c13)C=CC(C)(C)O2,32.0,-0.5,-42.5,23.7
COc1ccc(NC(=O)c2cc(S(=O)(=O)Nc3ccc(OC)cc3)c(Cl)cc2Cl)cc1,0.2,/,/,-13.3
CCOC(=O)c1c(NC(=O)COc2cc(C)ccc2C)sc2c1CCC2,10.9,0.8,/,-5.2
COc1ccc(NC(=O)Nc2cccc3c2O[C@@H](CN(C)Cc2ccc(C(F)(F)F)cc2)[C@@H](C)CN([C@H](C)CO)C3=O)cc1,44.8,-3.4,1.9,8.9
CCN1C(=O)/C(=C2\SC(=S)N(c3cccc(Cl)c3)C2=O)c2ccccc21,?,-1.4,13.8,5.6
Cc1oc2c(c1C(=O)NCCC(C)C)C(=O)c1ccccc1C2=O,140.4*,-4.8,90.4*,?
C[C@@H]1CN([C@H](C)CO)C(=O)c2cccc(NC(=O)c3ccc(-c4nccs4)cc3)c2O[C@H]1CN(C)Cc1ccc(C(F)(F)F)cc1,84.0*,/,23.7,51.6
COC(=O)c1c(NC(=O)c2cc3ccccc3oc2=O)sc2c1C(C(=O)OC)CC2 (stereo unspecified),-25.8,4.6,/,-41.3
C[C@@H]1CN([C@H](C)CO)C(=O)c2cc(NS(=O)(=O)c3ccc(Cl)cc3)ccc2O[C@H]1CN(C)Cc1ccc(C(F)(F)F)cc1,123.3*,-1.0,14.9,-15.8
O=C(Cc1cccs1)N1c2ccccc2Sc2ccccc21,55.5,-1.8,/,3.2
C[C@H]1CN([C@@H](C)CO)C(=O)Cc2cc(NC(=O)Nc3ccccc3)ccc2O[C@H]1CN(C)Cc1ccc(Cl)c(Cl)c1,104.1*,-1.6,-21.4,-3.4
Cc1noc(C)c1S(=O)(=O)Nc1cccc2c1O[C@@H](CN(C)S(=O)(=O)c1ccc(Cl)cc1)[C@@H](C)CN([C@H](C)CO)C2=O,14.9,-0.9,67.3*,7.5
CC(=O)OCC(=O)[C@@]1(O)CCC2C3C[C@H](C)C4=CC(=O)C=CC4(C)C3[C@@H](O)CC21C (stereo partly specified),-13.7,-3.8,40.6,-13.7
C[C@@H]1CN([C@@H](C)CO)C(=O)c2cccc(NC(=O)c3ccc(-c4nccs4)cc3)c2O[C@H]1CN(C)Cc1ccc2c(c1)OCO2,103.0*,-4.0,-40.7,21.9
Cc1ccc(NC(=O)CSC2CC(=O)N(c3ccccc3)C2=O)cc1C (stereo unspecified),8.9,/,/,-5.2
C[C@@H]1CN([C@H](C)CO)C(=O)Cc2cc(NC(=O)Nc3ccc(C(F)(F)F)cc3)ccc2O[C@@H]1CN(C)Cc1ccc(C(=O)Nc2ccccc2N)cc1,138.3*,-0.1,/,14.3
SMILES,NOMO-1 viab,PD-1 reverse act,Hedgehog inh,MITF inhib
COc1cc(C2NC(=S)NC(C)=C2C(=O)Nc2ccccc2Cl)ccc1OCC#N (stereo unspecified),-7.8,-2.8,/,-10.9
COc1ccc(NC(=O)Nc2ccc3c(c2)C(=O)N([C@H](C)CO)C[C@H](C)[C@H](CN(C)Cc2ccc4c(c2)OCO4)OCCCC[C@@H](C)O3)cc1,57.3,0.1,72.0*,17.2
Cc1nnc(SCc2nc(N)nc(Nc3ccc4ccccc4c3)n2)s1,40.0,-2.9,/,-98.7
C[C@H](CO)N1C[C@H](C)[C@H](CN(C)C(=O)Nc2ccc(F)cc2)Oc2c(NC(=O)Nc3cccc4ccccc34)cccc2C1=O,123.8*,-10.2,28.0,?
Cc1ccc2ccc(C(Nc3ccccn3)c3cccc([N+](=O)[O-])c3)c(O)c2n1 (stereo unspecified),112.1*,-13.2,/,51.9
COc1ccc(N(CC(=O)Nc2ccccc2Br)S(C)(=O)=O)cc1OC,3.0,0.8,/,-10.3
Cc1ccc(S(=O)(=O)N[C@H](Cc2ccccc2)C(=O)CCl)cc1,98.2*,-9.4,9.4,15.7
C[C@@H]1CN([C@@H](C)CO)C(=O)c2cc(NS(=O)(=O)c3ccc(Cl)cc3)ccc2O[C@H]1CN(C)Cc1ccc(C(F)(F)F)cc1,107.1*,-1.5,/,17.4
Cc1cc(C(F)(F)F)nn1CCCNC(=O)c1cc(-c2ccccc2)nc2ccccc12,26.4,/,/,-13.5
C[C@@H]1CN([C@H](C)CO)C(=O)Cc2cc(NC(=O)NC3CCCCC3)ccc2O[C@@H]1CN(C)Cc1ccc(C(F)(F)F)cc1,108.9*,-3.5,1.2,4.8
CC(C)=CCc1cc2c(c(CC=C(C)C)c1O)O[C@H](c1ccc(O)cc1)[C@@H](O)C2=O,37.2,-1.3,23.2,-13.1
C[C@@H]1CN([C@H](C)CO)C(=O)Cc2cc(NC(=O)Nc3ccc(C(F)(F)F)cc3)ccc2O[C@@H]1CN(C)Cc1ccc(Oc2ccccc2)cc1,115.1*,-10.4,54.3,-1.0
Cc1cc(C)c(NC(=O)CN(c2ccc(Br)cc2)S(C)(=O)=O)c(C)c1,27.1,0.4,/,7.1
N#Cc1c(NC(=O)c2cc3nc(-c4ccco4)cc(C(F)(F)F)n3n2)sc2c1CCCCC2,35.2,-0.8,/,-6.1
COc1cc(O)cc2c1C(=O)OC(C)C2 (stereo unspecified),10.4,2.0,-46.1,5.5
C[C@H]1CN([C@@H](C)CO)C(=O)c2cc(NC(=O)C3CCCCC3)ccc2O[C@H]1CN(C)Cc1ccc2c(c1)OCO2,91.7*,0.9,/,-2.8
C=CCN1C(=O)/C(=C/c2cn(C(C)CC)c3ccccc23)C(=O)NC1=S (stereo unspecified),132.1*,-2.9,/,4.8
O=C(Nc1ccccc1)C1CCCCC1,5.9,0.3,/,-3.6

# Screening data as filed in PubChem BioAssay.
